Calls of active or inactive are those of the source.
How the values were obtained:
[1] = tested on: Human papillomavirus type 1a protein E7 (residues 44-93); assay: HPV1a E7 fragment binders on microarrays, primary screen, biochemical, small-molecule microarray, residues 44-93, 635 nm fluorescence (AID 1108); conditions: small-molecule microarray binding, fluorescence 635 nm; higher = more signal;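 note: E7 fragment applied at 1 µg/mL in TBST for 1 h at 4 C; score combines spot fluorescence with its signal to noise ratio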
[2] = modulators of HCV replicon luciferase signal, primary screen, HCV replication inhibitor project, Huh7 cells, luciferase reporter (AID 1109); conditions: 48 h, higher = more signal;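 note: huh7 hepatoma cells harbouring a luciferase neomycin HCV replicon reporter; luciferase luminescence as measure of HCV replicon replication; test concentration not given here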
[3] = target: Left-right determination factor 2 (Homo sapiens) (UniProt O00292); assay: LEFTY2 binders on small-molecule microarrays, primary screen, biochemical, small-molecule microarray, 635 nm fluorescence scan (AID 1110); conditions: LEFTY2 binding, higher = more signal
Chain of Left-right determination factor 2 (Homo sapiens) (O00292 whole entry, looked up): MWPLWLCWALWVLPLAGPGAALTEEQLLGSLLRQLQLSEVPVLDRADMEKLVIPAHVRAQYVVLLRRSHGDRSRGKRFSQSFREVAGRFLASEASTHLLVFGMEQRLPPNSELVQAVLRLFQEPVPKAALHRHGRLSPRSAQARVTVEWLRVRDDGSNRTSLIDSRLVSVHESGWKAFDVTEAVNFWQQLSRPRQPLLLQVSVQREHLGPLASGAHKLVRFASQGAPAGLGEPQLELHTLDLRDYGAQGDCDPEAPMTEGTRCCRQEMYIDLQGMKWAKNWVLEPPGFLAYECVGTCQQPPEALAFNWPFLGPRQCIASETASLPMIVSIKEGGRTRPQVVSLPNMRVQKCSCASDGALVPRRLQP

[4] = target: Calmodulin-1 (Homo sapiens) (UniProt P0DP23); assay: CALM1 binders on microarrays, EGTA buffer, profiling panel, biochemical, small-molecule microarray, Cy5-labelled CALM1 (AID 1111); conditions: Cy5-CALM1 binding fluorescence, higher = more signal;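 note: labelled calmodulin applied in Tris saline Tween buffer holding calcium plus EGTA and DTT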
[5] = target: Calmodulin-1 (Homo sapiens) (UniProt P0DP23); assay: calcium-bound CALM1 binders on microarrays, profiling panel, artefact control for SMM control-protein annotation, biochemical, small-molecule microarray, Cy5-labelled CALM1, plus calcium (AID 1112); conditions: Cy5-CALM1 binding fluorescence, higher = more signal;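 note: score merges spot fluorescence with signal to noise from triplicate slides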
[6] = small-molecule microarray binders of probe aWnt5a, primary screen, biochemical, biotinylated probe, 635/667 nm fluorescence (AID 1113); conditions: higher = more signal;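 note: score merges 667 nm fluorescence intensity with signal-to-noise per printed feature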
[7] = small-molecule microarray binders of probe aShh, primary screen, biochemical, biotinylated probe, 635/667 nm fluorescence (AID 1114); conditions: higher = more signal;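 note: probe is biotin-labelled aShh protein from a stem cell growth factor screen; measures binding of labelled protein to compounds printed on the slide; score merges feature fluorescence at 667 nm with signal-to-noise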
[8] = small-molecule microarray binders of probe aNog, primary screen, biochemical, biotinylated probe, 635/667 nm fluorescence (AID 1115); conditions: higher = more signal;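 note: probe is biotinylated aNog protein used at 0.15 µg/mL for 1 h at 4 C; z-score combines 667 nm fluorescence of each spot with its signal to noise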
[9] = target: Torsin-1A-interacting protein 1 (Homo sapiens) (UniProt Q5JTV8); assay: LAP1 binders from COS7 cell lysate, primary screen, small-molecule microarray, 635/667 nm fluorescence (AID 1116); conditions: COS7-hLAP1 lysate binding, 635 nm fluorescence, higher = more signal
Chain of Torsin-1A-interacting protein 1 (Homo sapiens) (Q5JTV8 whole entry, looked up): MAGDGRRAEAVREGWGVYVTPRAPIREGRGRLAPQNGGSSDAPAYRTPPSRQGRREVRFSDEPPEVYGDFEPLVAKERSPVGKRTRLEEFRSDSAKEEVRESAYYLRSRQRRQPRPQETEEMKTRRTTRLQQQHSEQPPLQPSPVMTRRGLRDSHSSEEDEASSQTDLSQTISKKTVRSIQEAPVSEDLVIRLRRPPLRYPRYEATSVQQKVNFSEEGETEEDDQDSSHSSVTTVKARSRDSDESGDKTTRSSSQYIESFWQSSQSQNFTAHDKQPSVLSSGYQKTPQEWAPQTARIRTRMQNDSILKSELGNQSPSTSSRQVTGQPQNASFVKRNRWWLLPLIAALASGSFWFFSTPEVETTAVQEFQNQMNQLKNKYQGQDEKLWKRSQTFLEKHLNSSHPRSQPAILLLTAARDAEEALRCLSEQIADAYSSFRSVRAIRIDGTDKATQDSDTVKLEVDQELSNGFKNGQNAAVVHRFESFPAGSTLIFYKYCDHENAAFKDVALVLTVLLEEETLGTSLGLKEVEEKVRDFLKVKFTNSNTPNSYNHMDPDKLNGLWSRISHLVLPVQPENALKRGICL

[10] = target: Alpha-bungarotoxin (Bungarus multicinctus) (UniProt P60615); assay: alpha-bungarotoxin binders on microarray, profiling panel, artefact control for SMM control protein annotation, biochemical, small-molecule microarray, Alexa647 label, 635/667 nm fluorescence (AID 1117); conditions: alpha-BTX-A647 binding fluorescence, higher = more signal
Chain of Alpha-bungarotoxin (Bungarus multicinctus) (P60615 whole entry, looked up): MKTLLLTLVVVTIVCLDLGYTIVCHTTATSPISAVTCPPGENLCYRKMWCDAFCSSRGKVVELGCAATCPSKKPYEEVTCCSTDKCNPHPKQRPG

Albumin (Bos taurus) = Albumin (Bos taurus) (UniProt P02769); assay: bovine serum albumin binders on microarray, profiling panel, artefact control for SMM control protein annotation, biochemical, small-molecule microarray, Alexa647 label, 635/667 nm fluorescence (AID 1118); conditions: BSA-A647 binding, fluorescence 635 nm, higher = more signal;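 note: score merges 667 nm emission intensity and signal-to-noise per printed compound spot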
Chain of Albumin (Bos taurus) (P02769 whole entry, looked up): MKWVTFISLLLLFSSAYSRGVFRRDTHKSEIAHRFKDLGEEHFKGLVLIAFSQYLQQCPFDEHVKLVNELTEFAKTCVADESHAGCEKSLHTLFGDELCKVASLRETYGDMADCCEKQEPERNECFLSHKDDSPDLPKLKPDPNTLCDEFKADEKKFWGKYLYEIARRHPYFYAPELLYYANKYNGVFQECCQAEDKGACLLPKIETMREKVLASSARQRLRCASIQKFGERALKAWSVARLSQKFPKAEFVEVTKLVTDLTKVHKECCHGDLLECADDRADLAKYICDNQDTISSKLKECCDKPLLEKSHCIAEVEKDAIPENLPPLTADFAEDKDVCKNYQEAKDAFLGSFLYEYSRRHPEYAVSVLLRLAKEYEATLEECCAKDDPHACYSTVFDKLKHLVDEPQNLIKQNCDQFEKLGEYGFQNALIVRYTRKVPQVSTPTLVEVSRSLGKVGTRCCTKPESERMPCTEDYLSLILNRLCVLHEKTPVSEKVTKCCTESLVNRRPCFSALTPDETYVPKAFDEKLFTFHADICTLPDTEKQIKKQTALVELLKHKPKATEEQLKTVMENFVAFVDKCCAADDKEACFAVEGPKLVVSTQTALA

[11] = small-molecule microarray binders of probe aXIP, primary screen, biochemical, NeuroSMM set, 635/667 nm fluorescence (AID 1119); conditions: higher = more signal, called active from +8 up or from −8 down;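 note: probe is the protein aXip251-270 applied at 1 µg/mL to compound-printed slides; binding of probe to printed compounds measured as 667 nm fluorescence plus signal to noise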
[12] = small-molecule binders of probe aNOTCH3, primary screen, biochemical, small-molecule microarray, 635/667 nm fluorescence (AID 1120); conditions: higher = more signal;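 note: probe is a biotin-tagged antibody raised against NOTCH3 rather than NOTCH3 protein; score merges spot fluorescence near 667 nm with spot signal to noise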
[13] = small-molecule binders of probe aNOTCH2, primary screen, biochemical, small-molecule microarray, 635/667 nm fluorescence (AID 1121); conditions: higher = more signal;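 note: score merges feature fluorescence read at 667 nm with its signal to noise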
[14] = target: Carbonic anhydrase 2 (Homo sapiens) (UniProt P00918); assay: CAII small-molecule binders, profiling panel, biochemical, small-molecule microarray, Alexa647-labelled CAII (AID 1122); conditions: CAII-A647 binding fluorescence, higher = more signal
[15] = COS7 lysate on small-molecule microarray, probe aHis, 635 nm (AID 1123); conditions: COS7 cell lysate, fluorescence, higher = more signal;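 note: z-score combines 667nm fluorescence intensity with signal-to-noise per printed compound spot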
[16] = compound binding in COS7 lysate, probe aLAP1, primary screen, cell lysate, small-molecule microarray (AID 1124); conditions: probe aLAP1, fluorescence, higher = more signal;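 note: lysate comes from COS7 cells expressing LAP1 and is applied at 0.3 µg/mL; score merges spot fluorescence near 667 nm with signal-to-noise over triplicate slides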
Sam68 (KHDRBS1) = assay: Sam68 small-molecule binders, primary screen, biochemical, small-molecule microarray, 635 nm fluorescence (AID 1125); conditions: small-molecule microarray binding, higher = more signal;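 note: score merges 667 nm channel intensity with signal to noise over triplicate slides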
[17] = tested on: Chordin-like protein 2 (CHRDL2); assay: CHRDL2 small-molecule binders, primary screen, biochemical, small-molecule microarray, 635 nm fluorescence (AID 1126); conditions: small-molecule microarray binding, fluorescence 635 nm; higher = more signal;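 note: printed compound slides probed with Chrdl2 protein at 4 µg/mL for 1 h at 4 C; score merges 667 nm emission intensity with signal to noise over three replicate slides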
[18] = target: Concanavalin-A (Canavalia ensiformis) (UniProt P02866); assay: ConA small-molecule binders, primary screen, artefact control for SMM control protein annotation, biochemical, small-molecule microarray, Alexa647 label, 635 nm (AID 1127); conditions: ConA-A647 binding fluorescence, higher = more signal;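 note: z combines 667 nm emission intensity with signal-to-noise across three replicate slides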
Chain of Concanavalin-A (Canavalia ensiformis) (P02866 whole entry, looked up): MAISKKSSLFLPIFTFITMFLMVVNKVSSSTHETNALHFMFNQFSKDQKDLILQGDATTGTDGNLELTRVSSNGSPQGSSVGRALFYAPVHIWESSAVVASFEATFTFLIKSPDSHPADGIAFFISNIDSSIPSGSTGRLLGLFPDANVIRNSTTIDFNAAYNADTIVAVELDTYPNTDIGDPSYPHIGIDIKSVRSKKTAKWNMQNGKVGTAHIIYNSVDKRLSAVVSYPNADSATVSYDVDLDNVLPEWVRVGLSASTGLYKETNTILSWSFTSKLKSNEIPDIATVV

SMILES | composite z-score [1] | z-score [2] | composite z-score [3] | composite z-score [4] | composite z-score [5] | composite z-score [6] | composite z-score [7] | composite z-score [8] | composite z-score [9] | composite z-score [10] | composite z-score (Albumin (Bos taurus)) | composite Z-score [11] | composite z-score [12] | composite z-score [13] | composite z-score [14] | composite z-score [15] | composite z-score [16] | composite z-score (Sam68 (KHDRBS1)) | composite z-score [17] | composite z-score [18]
CC(C)(C)OC(=O)CC[C@]1(C(=O)NCc2ccccc2)N=C(c2ccc(OCCCO)cc2)O[C@H]1c1ccccc1CN=[N+]=[N-] | 1.41 | -2.11 | 0.735 | 1.27 | -0.232 | 0.152 | 0.0483 | -0.0768 | 1.69 | 0.466 | 0.75 | -1 (inactive) | 0.526 | -0.127 | 0.68 | 2.45 | 0.583 | 1.3 | -0.0873 | 0.769
COC(=O)[C@@]1(Cc2ccc(OC)cc2)[C@H]2c3cc(C(=O)N(C)C)n(C[C@H](O)CO)c3C[C@H]2CN1C(=O)c1ccccc1 | -1.21 | -0.966 | -0.415 | 2.33 | 1.32 | 0.108 | 0.86 | 2.14 | 2.07 | 1.15 | 0.956 | -0.312 (inactive) | 0.301 | 0.462 | 0.782 | 2.24 | 0.828 | 0.833 | -1.29 | 0.863
CC(C)N1C(=O)c2ccccc2[C@@H](C(=O)NC2CC2)[C@@H]1c1ccc(CO)cc1 | -0.142 | 0.0045 | 0.415 | 1.01 | 0.343 | -0.0236 | -0.282 | -0.288 | 0.997 | 0.654 | 0.368 | 0.131 (inactive) | 0.0246 | -0.161 | 0.742 | 0.467 | 0.37 | 0.343 | 0.593 | 0.697
O=C1NC(=O)C2C1C=CC(C(O)CCc1ccccc1)N2Nc1ccc(Cl)cc1Cl (stereo not given) | -0.72 | -0.271 | -0.448 | 1.54 | 0.819 | 0.539 | -0.0571 | 1.04 | 1.97 | 2.65 | 0.709 | 0.118 (inactive) | -0.142 | 0.345 | 0.79 | 2.25 | 0.925 | 0.969 | -1.3 | -0.0165
C=CCC(OC(C)=O)[C@@H]1[C@@H](N(Cc2cc3ccccc3o2)C(=O)Cc2ccc(F)cc2)c2cc(OCCCO)ccc2N1C(=O)c1ccc2ccccc2c1 (stereo not given in full) | -0.722 | -1.18 | -0.453 | -0.478 | -0.06 | -0.0843 | 0.179 | -0.24 | 0.0682 | 1.29 | -0.379 | 0.749 (inactive) | -0.118 | -0.0904 | 0.31 | -0.234 | 0.0099 | -0.741 | -0.173 | -0.679
CC(CO)N1C(=O)[C@@H]2[C@H]3C(=O)OCC=C[C@H]3OC23C=CCN(Cc2ccccc2)C(=O)[C@@H]13 (stereo not given in full) | -1.13 | -0.254 | -0.509 | -0.216 | -0.324 | 0.206 | -0.211 | -0.273 | -0.5 | -0.221 | 0.407 | -0.106 (inactive) | -0.308 | -0.22 | 0.905 | -0.851 | -0.419 | -1.17 | -0.42 | -0.325
NC(=O)N1C(=O)C2C(C1=O)C1C=C(CCCO)C2C(c2cccs2)N1Cc1cccc(OC(F)(F)F)c1 (stereo not given) | 0.72 | -0.933 | -0.0132 | 0.155 | 0.632 | -0.0721 | 0.723 | -0.0132 | 1.06 | 0.797 | 0.729 | -0.182 (inactive) | -0.023 | -0.0534 | 0.583 | 0.789 | -0.0259 | 1.07 | -0.0665 | 0.434
C=CCC(OC(C)=O)[C@@H]1[C@@H](N(Cc2ccc(-c3cccc(C(F)(F)F)c3)o2)C(=O)c2ccc(-c3ccccc3)cc2)c2cc(OCCCO)ccc2N1C(=O)c1ccc2ccccc2n1 (stereo not given in full) | -0.252 | 0.177 | -0.122 | -0.227 | 0.623 | 0.0437 | 0.112 | -0.139 | -0.2 | -0.386 | -0.267 | -0.219 (inactive) | -0.0077 | 0.357 | -0.232 | 0.266 | -0.154 | -0.734 | 0.198 | -0.458
CCOc1cc(C(O)C2C=CC3C(=O)N(c4ccccc4)C(=O)C3N2Nc2ccc(C#N)cc2)ccc1O (stereo not given) | 0.0289 | -0.131 | -0.0669 | 1.81 | 0.0646 | -0.261 | -0.315 | 0.0582 | 0.562 | 1.28 | 0.876 | 0.793 (inactive) | 0.0638 | -0.171 | 0.877 | 0.825 | 0.876 | -0.0645 | -0.879 | 1.03
CCOC(=O)C[C@H]1[C@H](OC(=O)c2ccc(C(=O)c3ccccc3)cc2)[C@@H](NC(=O)Cc2ccc(OC)cc2)c2cc(OCCCO)ccc2N1C(=O)c1ccccc1 | 0.41 | -1.15 | 0.117 | 0.0574 | 0.425 | 0.112 | -0.237 | 0.0775 | 0.516 | 0.168 | 0.585 | 0.324 (inactive) | 0.0203 | -0.0877 | 0.188 | 0.409 | -0.0137 | 0.428 | -0.0656 | 0.278
C[C@@H]1ON(c2ccc(C(=O)OC(C)(C)C)cc2)[C@H](c2ccc(O)cc2)[C@H]1C(=O)N1C(=O)OC[C@H]1Cc1ccccc1 | 0.606 | -3.77 | 0.545 | 1.35 | 0.307 | 0.0215 | -0.138 | 0.495 | 0.848 | 0.485 | 0.31 | 0.522 (inactive) | 0.0836 | -0.0449 | 0.217 | 0.58 | 0.581 | 1.31 | 0.448 | 1.03

— PubChem BioAssay
